Luciferase inh: inhibitors of firefly (Photinus pyralis) luciferase; P08659; purified P. pyralis luciferase, luminescence, biochemical; Potency, µM (doses to about 115 µM), hits mostly inhibitors; 76,000 tested, 2.5% active; AID 1347043; also: nearly all actives have a fitted effect of over 65% in size
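Luminescence read by CCD imager after adding enzyme (10nM final) to wells holding compound, titrated in qHTS. Substrates 10uM each D-luciferin and ATP; buffer 50mM Tris acetate pH 7.5, 10mM Mg acetate, Tween-20, BSA.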
NIH3T3 tox: cytotoxic compounds in NIH 3T3 cells; Potency, µM (highest dose often 96.7 µM), most hits filed as inhibitors; AID 1345082; NIH 3T3 viability, CellTiter-Glo ATP luminescence, 48-72 h; 94,000 tested, 4.3% active; also: nearly all actives have a fitted effect of over 55% in size
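Mouse fibroblast NIH 3T3 cells, 400 per well, received compound via pintool and were incubated for 48 or 72 hr prior to CellTiter-Glo ATP luminescence measurement.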
hNpr1 antagonist: antagonists of human natriuretic peptide receptor Npr1; P16066; HEK293 hNpr1 GloSensor cGMP, ANP-stimulated luminescence; Potency, µM (doses to about 46.3 µM), actives largely listed as inhibitors; 76,000 tested, 1.6% active; calls by dose curve; also: nearly all actives have a fitted effect of over 60% in size
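HEK293 cells stably expressing human Npr1 and cGMP GloSensor pGS-40F, loaded 2 h with 2% GloSensor reagent, given compound 30 min at room temperature. Luminescence read before and 20 min after 0.1 nM hNppA.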
HEK293 tox: HEK 293 cell cytotoxicity. HEK 293 viability, ATP luminescence (CellTiter-Glo), 48-72 h. 94,000 tested, 6.6% active. Potency, µM (top dose mostly 115 µM), hits mostly inhibitors; also: nearly all actives have a fitted effect of over 60% in size
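qHTS cytotoxicity; HEK 293, 250 cells/well; compound pinned; 48 or 72 hr, 37 degree Celsius, 5% CO2, 95% humidity; CellTiter-Glo, 10 min RT; luminescence (ATP).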
GPT2 inhibitor: blocks human glutamate pyruvate transaminase 2; Recombinant GPT2, coupled pyruvate oxidase/HRP Amplex Red fluorescence; 100,000 tested, 0.25% active; Q8TD30; Potency, µM (highest dose often 57.7 µM), actives largely listed as inhibitors; AID 1671188; also: nearly all actives have a fitted effect of over 60% in size
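Recombinant GPT2 (10ng/uL) with 250uM a-KG and 2mM L-alanine, 30 min at room temperature, in HEPES pH 7.5 buffer. Pyruvate detected by pyruvate oxidase/HRP/Amplex Red fluorescence after 30 min in the dark; AOA (50uM) as positive control.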
A number is an active result; – = inactive; ? = inconclusive; · = no result given. Rows were chosen to be rich in hits. Some 10% of all compounds tested hit in one or more screens of this group. Unless noted, calls follow the shape of the dose curve; as a rule, active = well fitted curve in the direction sought with a large enough effect; inconclusive = small, poorly fitted or top-dose-only effect, or another doubt; inactive = no such curve, though single readings can be large; an effect the other way counts as inactive or inconclusive.

SMILES | Luciferase inh | NIH3T3 tox | hNpr1 antagonist | HEK293 tox | GPT2 inhibitor
O=C(C1CCCN1C(=O)c1ccc(F)cc1)N1CCC(c2nc3ccncc3[nH]2)C1 (centres undefined) | · | – | · | – | –
Cc1ccc(OCc2nc(C3CCN(C(=O)NCc4ccc(F)cc4)CC3)no2)cc1 | – | – | ? | ? | –
COc1ccccc1CN1C[C@@H]2C(=O)N(Cc3ccc4c(c3)OCO4)C(=O)[C@@H]2C1 | – | – | – | – | –
CSc1ccc(C(=O)N2CC(=O)NCC(C)(C)C2)cc1 | · | ? | · | – | ·
COc1ccc(CN2CC[C@H](c3nc4ccc(C)cc4[nH]3)C2)cc1 | – | 79µM | – | 79µM | –
Cn1cc(-c2nc(N3CCOCC3)cc3c2CN(CC2CC2)C3=O)cn1 | – | 10µM | – | – | –
COc1ccc(CN2Cc3[nH]nc(-c4ccc(C(=O)N5CCOCC5)cc4)c3CC2=O)cc1 | – | – | – | 79µM | –
Cn1ncc2c(C(=O)NCc3cccs3)cc(-c3ccc(Cl)cc3)nc21 | · | ? | · | ? | –
O=C(NC1CCCCC1)N1CCC(OCc2noc(C3CCCO3)n2)CC1 (centres undefined) | · | – | · | – | –
COc1ccccc1C(=O)N1CCN(c2nccc(Nc3ccccc3F)n2)CC1 | · | ? | · | ? | –
COc1ccc(CN2CCOC[C@H]2c2ncc(-c3ccc(OC)cc3)[nH]2)cc1 | – | ? | – | 89.1µM | ?
CNC(=O)CCn1ncc2cc(OCc3ccccc3-c3ccccc3COC)ccc21 | – | ? | – | 89µM | –
N#Cc1cccc(-c2cn3c(n2)N(C(=O)COc2ccccc2)CCC3)c1 | – | ? | – | ? | –
Cc1ccc(C(=O)N2CCCN(c3cc(-c4ccc(Cl)cc4)[nH]n3)CC2)cc1C | – | 35µM | – | ? | –
COc1ccc(-c2[nH]nc3ncc(-c4ccccc4F)nc23)cc1F | – | 50µM | – | ? | –
COc1ccc2nc(C[C@@H]3C[C@@H](C(C)C)[C@H](CNC(=O)Nc4ccc(F)cc4)C=C3C)[nH]c2c1 | – | 40µM | – | 28µM | –
COc1ccccc1-c1ccc(C(=O)N2CCC(C(=O)NCCc3ccc(Cl)cc3)CC2)cc1 | · | 32µM | · | ? | –
Cn1ncc2c(C(=O)NCCc3ccccc3F)cc(-c3ccc(F)cc3)nc21 | · | ? | · | 31.6µM | –
O=C(COc1ccccc1)NCCC1CCN(C(=O)Nc2cc(F)cc(F)c2)CC1 | – | ? | – | – | –
C[C@@H](NC(=O)N1CCOC[C@H]1c1ncc(-c2ccc(Cl)cc2)[nH]1)c1ccccc1 | – | 100µM | – | ? | –
CC1(C(=O)N2CCN(c3ccccn3)CC2)CCc2cnc(Nc3ccccc3)nc21 (centres undefined) | – | ? | – | 112µM | –
COc1ccc(NC(=O)[C@@H]2C[C@H](c3ccc(F)cc3)N(Cc3ccccc3Cl)C2)cn1 | – | 22µM | – | 28µM | –
CNC(=O)CCn1ncc2cc(OCc3ccccc3-c3cccc(C)c3)ccc21 | 45µM | 89µM | – | 100µM | ?
Cc1cc(F)ccc1OC1CN(Cc2ccccc2)C1 | – | 89.1µM | – | ? | ?
COc1ccc(Nc2ccnc(N3CCN(C(=O)c4ccc(Cl)cc4)CC3)n2)cc1 | · | – | · | 18µM | –
SMILES | Luciferase inh | NIH3T3 tox | hNpr1 antagonist | HEK293 tox | GPT2 inhibitor
O=C1NCc2ccccc2CC12CCCCN2Cc1cc2ccccc2o1 (centres undefined) | · | ? | · | ? | –
CC1=C[C@@H](CNC(=O)C(C)(C)C)[C@H](C(C)C)C[C@H]1Cc1nnc(-c2ccccc2F)o1 | – | ? | – | 31.6µM | –
O=C(NCc1cccc(Cl)c1)C1CCCN(Cc2cccc(-c3ccsc3)c2)C1 (centres undefined) | · | 40µM | · | 32µM | ·
O=C(c1cccc2c1CCN2C(=O)Nc1ccccc1)N1CCN(c2ccccc2)CC1 | 28.2µM | – | – | ? | –
O=C(C[C@@H]1CCNC[C@@H]1Cc1cc(COc2ccccc2)on1)N1CCC(Cc2ccccc2)CC1 | – | 28µM | – | 25µM | –
CC(C)N1C(=O)C2(CCCC2)C1C(=O)NCCN1CCC(Cc2ccccc2)CC1 (centres undefined) | – | – | – | – | ?
CC(C)[C@H](NC(=O)Cn1nc2c(cc1=O)CCCCC2)C(=O)O | 22µM | – | – | – | –
CNC(=O)[C@H]1C[C@H](Oc2ccccc2)CN1C(=O)CCc1nc2ccccc2[nH]1 | – | – | – | – | –
Cc1cc(F)ccc1-c1[nH]nc2ncc(-c3cccnc3)nc12 | – | – | – | ? | –
COc1ccc(CNC(=O)C2CCCCN2Cc2ccc(-c3cccs3)cc2)cc1 (centres undefined) | · | ? | · | ? | –
O=C1Nc2ccccc2CC12CCCN2Cc1ccc(Cl)cc1 (centres undefined) | · | – | · | ? | –
CN(C)c1cccc(C(=O)N2CCC(c3n[nH]c(=O)n3-c3ccccc3)CC2)c1 | 32µM | – | – | – | –
Cc1ccncc1-c1c(C)nn2c1N(Cc1ccc(C(=O)O)cc1)CCC2 | – | ? | – | ? | –
COc1ccc(C(=O)N2CC(C(=O)NCCc3ccccc3)CC(c3ccccc3)C2)cc1OC (centres undefined) | – | ? | – | ? | –
CC1(c2ccccc2)N(Cc2ccc(O)cc2)C(=O)OC12CCN(C(=O)Cc1ccccc1)CC2 (centres undefined) | – | ? | – | ? | –
